Screens (PubChem BioAssay)
IEC-6 cytotox – counter-screen for KLF5 inhibitors: cytotoxicity in IEC-6 cells; IEC-6 cytotoxicity, luminescence viability; inhibition, % at 5 µM; 0.78% of 290,000 active; AID 1825;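 also: 0% = plate median of test compound wells and 100% = cytotoxic reference compound wells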
aSyn UTR inh – 5' untranslated region of α-synuclein, MLPCN primary screen. 0.82% of 300,000 active. alpha-synuclein 5'UTR reporter, inhibitor activity. inhibition, % (tested at 7.5 µM); in the data active = inhibition above about 60%;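 also: H4 neuroglioblastoma cells stably carrying SNCA 5'UTR luciferase fusion; 0% = DMSO wells and 100% = positive control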
KLF5 inh – inhibitors of KLF5 expression | inhibition, % at 5 µM | 0.23% of 290,000 active | DLD-1 KLF5 promoter-luciferase reporter, luminescence;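 active = inhibition above a per-plate limit of that plate's mean compound inhibition plus 3 SD, cut at about 60% in these data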;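 also: 0% = DMSO wells and 100% = LY294002 at 200 µM; higher means less KLF5 promoter-driven luciferase light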
APP transl inh – APP translation inhibition; SH-SY5Y APP 5'UTR-luciferase reporter, luminescence; inhibition, % at 2 µM; 0.82% of 190,000 active;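 active = inhibition above a set limit, derived from the sample mean plus 3 SD, cut at about 45% in these data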
Ba/F3 V617F tox – loss of viability in JAK2V617F-driven Ba/F3 cells; Ba/F3 EpoR-JAK2V617F viability, ATP luminescence; 1.1% of 220,000 active; inhibition, % at 5.6 µM; AID 1446;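 active = inhibition above the campaign mean plus 3 SD over all tested compounds, cut at about 24% in these data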;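 also: cytokine-independent growth of Ba/F3 cells driven by EpoR plus mutant JAK2; 0% = DMSO-treated cells and 100% = JAK inhibitor I control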
BaF3 parental – parental Ba/F3 viability inhibition as JAK2V617F counter-screen; CellTiter-Glo ATP luminescence; inhibition, % at 5.6 µM; 1.1% of 220,000 active;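 active = inhibition above a per-campaign cutoff, the mean inhibition of all tested compounds plus 3 SD, cut at about 27% in these data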;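 also: 0% = DMSO wells and 100% = JAK Inhibitor I control wells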
IEC-6 cytotox cf – confirmation of cytotoxic compounds in rat IEC-6 intestinal epithelial cells | IEC-6 rat intestinal epithelial viability, luminescence | inhibition, % at 5 µM | AID 1907 | 63% of 1,900 active | shares compounds with IEC-6 cytotox;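 also: 0% = vehicle and 100% = reference cytotoxic drug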
Active calls of the source: *; . = no result given. Only some compounds are listed: those with a hit (about 2.2% of all), similar ones and a draw of the others. Rule as the data show it, unless noted: active = inhibition above about 22%; inactive = the rest.

SMILES | IEC-6 cytotox | aSyn UTR inh | KLF5 inh | APP transl inh | Ba/F3 V617F tox | BaF3 parental | IEC-6 cytotox cf
O=Nc1c(-c2c(O)[nH]c3cc(Br)ccc23)[nH]c2ccccc12 | 22.7* | 76.6* | 4.3 | . | . | . | 3.2
O=C1COc2ccc(C(=O)CSc3nnc(Cc4cccs4)n3-c3ccc(Cl)cc3)cc2N1 | -6.1 | 20.0 | -4.7 | -22.2 | -2.2 | 3.7 | .
CCn1cc(C(=O)NC2CCCc3c2cnn3-c2cccc(C)c2C)cn1 (configuration not stated) | 22.1* | -16.0 | 44.1 | . | . | . | 13.9
CCCC(=O)n1nc(-c2cccnc2)nc1NCc1ccccc1 | 1.2 | 6.3 | -25.7 | 6.8 | -1.0 | 5.3 | .
CCOC(=O)N1CCN(CC(c2ccccc2)c2ccccc2)CC1 | 1.5 | -0.4 | -24.4 | . | . | . | .
Cc1cc2c(NCCc3ccccc3)ncnc2s1 | 22.5* | -63.5 | -103.1 | . | . | . | 22.4*
Cn1c(=O)c2c(nc(NCc3cccnc3)n2Cc2cccc(C(F)(F)F)c2)n(C)c1=O | 25.2* | 9.6 | 9.2 | -11.0 | 52.6* | 53.4* | 24.8*
COc1ccc(S(=O)(=O)N2CCCOC2CNC(=O)C(=O)NCCc2ccco2)cc1C (configuration not stated) | 28.5* | -21.9 | 19.0 | . | . | . | 6.2
COc1ccccc1C1CC(=O)Nc2cc3c(cc21)OCCO3 (configuration not stated) | 75.4* | 47.5 | 63.8* | 95.0* | 73.2* | 72.1* | 59.7*
Cc1cnc(NC(=O)CCCc2nc3ccccc3s2)s1 | -1.3 | 29.9 | -3.6 | 9.1 | 1.4 | 6.0 | .
CN1CCN(C(c2ccc(C(F)(F)F)cc2)c2cc(Cl)c3cccnc3c2O)CC1 (configuration not stated) | 10.8 | 53.5 | 47.3 | . | . | . | .
O=C(CCCc1nc(-c2ccc(Cl)cc2)no1)NC1CCCC1 | 8.6 | 15.5 | -5.4 | . | . | . | .
Cc1cc(NC(=O)CSc2nc3c(C)cccc3cc2C#N)no1 | 22.8* | -209.0 | 7.4 | . | . | . | 17.8
Cc1ccc(-c2nc(C)sc2CC(=O)OCC(=O)Nc2ccc(F)c(Cl)c2)cc1 | . | -0.4 | . | . | . | . | .
CN(C)CCNc1nc2c(c(=O)[nH]c(=O)n2C)n1CCOc1ccccc1 | -2.6 | -0.4 | -66.4 | . | . | . | .
COc1ccc(Nc2nc(N)c(C(=O)c3ccc(OC)cc3)s2)cc1 | 65.7* | 18.4 | 41.2 | . | . | . | 49.7*
CCOc1ccc2[nH]c3c(N4CCc5ccccc5C4)ncnc3c2c1 | 40.0* | 32.9 | 12.1 | . | 4.5 | -2.7 | 90.0*
CC(/C=C/c1ccccc1)=N\NC(=O)c1cc(C)nc2ccccc12 | 39.6* | -28.7 | 39.7 | . | 33.3* | 52.2* | 4.8
Cc1nn(C)c(C)c1/C=N/NC(=O)C(C)(C)Oc1ccc(Cl)cc1 | -1.3 | 16.3 | -16.9 | -6.3 | -4.6 | 3.9 | .
CC(C)(C)c1ccc(CSc2nnc(-c3ccccn3)n2Cc2ccco2)cc1 | -2.5 | 9.5 | -30.4 | -10.1 | -0.9 | 5.5 | .
C(=C\c1ccccc1)/CSc1nnc(-c2ccccc2)n1Cc1ccco1 | 34.2* | 14.2 | 5.7 | 16.6 | 40.7* | 22.6 | 35.6*
O=C(Cc1cn2ccsc2n1)OCc1ccccc1 | 34.7* | . | -13.7 | -5.6 | -1.8 | -0.9 | 19.1
COc1cc2ncnc(NCc3ccc(F)cc3)c2cc1OC | 25.4* | 19.0 | 6.4 | . | . | . | 32.0*
Cc1cc(Cl)n2c(nc3ccccc32)c1C#N | 77.1* | 88.7* | 17.4 | 90.0* | 75.6* | 29.1* | 37.4*
CC(=O)Nc1ccc(C(=O)N/C(=C/c2ccccc2)C(=O)Nc2cccc(C(=O)O)c2)cc1 | 8.7 | 6.8 | -4.3 | 0.1 | -2.8 | -2.2 | .
SMILES | IEC-6 cytotox | aSyn UTR inh | KLF5 inh | APP transl inh | Ba/F3 V617F tox | BaF3 parental | IEC-6 cytotox cf
COc1nn(-c2ccccc2)c(=O)c(Cl)c1Cl | 100.2* | -347.4 | -6.6 | . | . | . | 23.1*
CC1CCCCN1C(=O)c1c(Cl)cnn1C (configuration not stated) | 3.5 | . | -13.5 | . | . | . | .
CCn1ccnc1CN(C)C(=O)CCc1nnc(CCC2CCCCC2)o1 | -4.0 | -7.9 | -25.5 | -3.9 | -1.2 | 3.4 | .
CCN1/C(=C/c2ccc3ccccc3[n+]2CCCS(=O)(=O)[O-])C=Cc2cc(C)ccc21 | 6.2 | 35.5 | -8.7 | . | . | . | .
CC(=O)Oc1cccc(N2C(=O)c3ccc(C(=O)Nc4c[nH]c(=O)[nH]c4=O)cc3C2=O)c1 | -2.7 | 11.6 | 3.5 | 4.6 | -1.9 | 7.8 | .
Cc1cc(C)c(C#N)c(N2CCN(c3ccc(F)cc3)CC2)n1 | 3.1 | -0.4 | 2.8 | . | . | . | .
C/C(=N\NC(=O)c1cc(C2CC2)nc2ccccc12)c1ccc(C)s1 | 3.6 | 17.7 | -19.6 | 3.3 | -3.7 | 2.7 | .
Cc1cccc(-c2nnc3n2N=C(c2ccccc2Br)CS3)c1 | 34.0* | 39.5 | 7.3 | -15.8 | 37.1* | 32.5* | 21.2
CCOC(=O)c1[nH]c(C)c(C(=O)Nc2cc(OC)ccc2OC)c1C | 86.4* | 35.8 | 59.8 | 91.1* | 75.2* | 75.1* | 61.0*
CCn1c2ccccc2c2cc(NC(=O)COc3ccccc3OC)ccc21 | 12.8 | 24.4 | -12.5 | 35.6 | 4.3 | 9.8 | .
CC(=O)c1sc2nsc(SCCN3CCOCC3)c2c1N | 24.1* | -17.6 | -0.1 | . | -2.9 | -1.5 | 6.8
C=CCOc1c(Cl)cc(CNc2ccc(C)c(Cl)c2)cc1OC | 50.2* | 84.6* | 50.0 | 91.1* | 77.0* | 77.1* | 50.5*
CCOc1ccc(N(CC(=O)Nc2ccccc2OC)S(=O)(=O)c2ccccc2)cc1 | 78.0* | 123.4* | 58.7 | . | . | . | 53.1*
Cc1csc(NC(=O)CSc2nccn2Cc2ccco2)n1 | -9.3 | -8.3 | -1.2 | . | . | . | .
CNC(=S)N1C2CCC1CC(NC(=O)NC13CC4CC(CC(C4)C1)C3)C2 (configuration not stated) | 5.1 | 19.2 | 1.1 | -9.4 | -2.1 | 1.3 | .
CCS(=O)(=O)c1ncc(Cl)c(C(=O)Nc2ccc(C)cc2)n1 | 74.9* | -27.4 | 19.7 | . | . | . | 41.7*
Oc1ccc(-c2cnc3ccccc3n2)cc1 | . | -72.3 | . | . | . | . | .
Brc1ccc(CSc2nnc(-c3ccccn3)n2Cc2ccco2)cc1 | 28.4* | 8.7 | 5.2 | 3.5 | 1.1 | 10.5 | 21.5
Cc1sc(NC(=S)NC(=O)CCc2ccccc2)c(C(N)=O)c1C | 27.4* | . | 24.5 | 94.7* | 75.4* | 75.4* | 70.9*
O=C(COc1ccc([N+](=O)[O-])cc1)Nc1ccc(C(=O)NCc2cccnc2)cc1 | 30.3* | 14.1 | -22.2 | -8.7 | 10.1 | 1.4 | -6.3
COc1ccc(C(=O)NCC2(N3CCCCC3)CCCCC2)cc1S(=O)(=O)N(C)C | 2.1 | -9.4 | -3.6 | . | . | . | .
CCCn1c(N)c(N(CCOC)C(=O)CSCC(=O)Nc2cccc(C)c2)c(=O)[nH]c1=O | . | 7.3 | . | . | . | . | .
O=C(Nc1ccc(N2CCN(C(=O)c3ccco3)CC2)cc1)c1ccc2c(c1)OCO2 | 6.5 | 29.6 | 0.3 | 8.5 | 4.5 | 6.5 | .
O=C(c1ccc([N+](=O)[O-])o1)N1CCc2ccccc21 | 29.7* | -190.3 | -60.9 | . | . | . | 5.1
O=C1CC(c2cccc(Cl)c2)c2cc3c(cc2N1)CCC3 (configuration not stated) | 28.4* | 49.3 | 13.8 | 33.9 | 9.3 | 26.7* | 29.2*
